Laboratory results reported in PubChem BioAssay AID488896 (Broad Institute, 2010).
Among all 320,000 compounds or so, about 3,100 (0.97%) were called active.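 The calls were made as follows: active = mean replicate inhibition of at least 70% and a set share of replicates each scoring 70 or more; inconclusive = meets just one of the two criteria; inactive = fails both criteria.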 This excerpt belongs to a sample that is enriched for actives.

These compounds were tested against Scavenger receptor class B member 1 (Mus musculus) (UniProt Q61009) (assay: inhibitors of SR-BI mediated HDL lipid uptake, primary screen, ldlA[mSR-BI] cells, fluorescence, single point (AID 488896;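 also: 0% = median of neutral control wells and 100% = median of positive control wells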)). Conditions: ldlA[mSR-BI] CHO cells, DiI-HDL uptake fluorescence, 3 h; at 12.5 µM; active compounds read high.
Sequence of Scavenger receptor class B member 1 (Mus musculus) (Q61009 whole entry, looked up): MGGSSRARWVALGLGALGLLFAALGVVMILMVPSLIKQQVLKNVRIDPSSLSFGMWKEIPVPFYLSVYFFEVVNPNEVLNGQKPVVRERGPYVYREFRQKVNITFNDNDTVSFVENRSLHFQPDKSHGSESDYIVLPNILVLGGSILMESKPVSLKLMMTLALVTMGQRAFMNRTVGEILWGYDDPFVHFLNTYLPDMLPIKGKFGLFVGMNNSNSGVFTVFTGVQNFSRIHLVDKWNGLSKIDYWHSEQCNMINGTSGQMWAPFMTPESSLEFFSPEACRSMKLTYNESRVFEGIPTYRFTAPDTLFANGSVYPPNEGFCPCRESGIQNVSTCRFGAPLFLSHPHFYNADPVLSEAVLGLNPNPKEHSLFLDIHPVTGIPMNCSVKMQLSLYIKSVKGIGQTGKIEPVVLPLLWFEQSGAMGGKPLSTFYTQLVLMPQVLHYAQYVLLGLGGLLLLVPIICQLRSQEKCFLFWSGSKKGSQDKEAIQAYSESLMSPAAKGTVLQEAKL

| Compound | inhibition |
| --- | --- |
| Cc1nc(-c2ccc(F)cc2)c(CC(=O)N(C)CC(=O)Nc2c(C)cccc2C)s1 | -10.6% (inactive) |
| COc1ccc(S(=O)(=O)N2CCCCC2)cc1NC(=O)c1cc([N+](=O)[O-])ccc1N1CCOCC1 | 23.2% (inactive) |
| Cc1ccc(OC(=O)CCC(=O)Nc2ccc(Br)cc2)cc1 | -15.2% (inactive) |
| CC(C)OCCCNC(=O)c1ccc(C2SCC(=O)N2Cc2ccco2)cc1 (stereo not given) | 75.6% (active) |
| CCOc1ccc(C(C)=O)cc1COC(=O)CN1C(=O)NC2(CCCC2)C1=O | 28.5% (inactive) |
| CCOc1ccc(-n2c(O)c(/C=N/c3ccnn3Cc3ccncc3)c3ccccc3c2=O)cc1 | -0.942% (inactive) |
| Cc1ccccc1N1CCN(C(=O)c2cccnc2)CC1 | -2.45% (inactive) |
| N#CC1=C(N)Oc2cc(N)ccc2C1c1ccccc1 (stereo not given) | -23.9% (inactive) |
| CCOC(=O)/C(=C\c1ccc([N+](=O)[O-])cc1)C(=O)c1cc(C(C)=O)c(Nc2ccccc2)s1 | 80.9% (active) |
| CC(C)=CCc1ccc(O)c(=O)cc1C(C)C | 12.4% (inactive) |
| O=C(N/N=C/c1cccnc1)c1cc2ccccc2cc1O | 25.7% (inactive) |
| Cc1ccc(C)c(N2CCN(C(=O)CCCCn3c(=O)[nH]c4ccccc4c3=O)CC2)c1 | 16.6% (inactive) |
| CC(C)(C)c1ccc(C(=O)NCCC(=O)NCc2ccco2)cc1 | -4.1% (inactive) |
| CCn1c(SCC(=O)N/N=C/C=C/c2ccccc2[N+](=O)[O-])nnc1-c1ccccc1 | 14.2% (inactive) |
| COc1cccc(/C=N/Nc2cc(C)nc(-c3ccccc3O)n2)c1O | 84.7% (active) |
| Cc1cc(C(=O)CSc2nc(N)cc(=O)[nH]2)c(C)n1CCc1ccc(Cl)cc1 | 83.8% (active) |
| Cc1ccc(C(C)C)c(OCCSc2nc3ccccc3n2CC(=O)O)c1 | -2.24% (inactive) |
| C=CCCC(=O)Nc1nc(C)c(-c2csc(Nc3ccc(Cl)cc3)n2)s1 | 104% (active) |
| COc1ccc(C(=O)NC(=S)Nc2ccccc2N2CCN(S(C)(=O)=O)CC2)cc1OC | 74.4% (active) |
| O=c1[nH]c2c(c(=O)n1-c1ccccc1)CCO2 | 2.86% (inactive) |
| O=C(CNC(=O)c1cc(S(=O)(=O)N2CCOCC2)ccc1N1CCCC1)Nc1ccc(F)c(F)c1 | 12.1% (inactive) |
| CCc1nnc(NC(=O)c2cc(S(=O)(=O)N3CCN(CC)CC3)ccc2Cl)s1 | -25.4% (inactive) |
| Cc1cc(NC(=O)C(C)SCC(=O)Nc2cccc(S(=O)(=O)N3CCCCCC3)c2)no1 (stereo not given) | 41.5% (inactive) |

| Compound | inhibition |
| --- | --- |
| COC(=O)C1=CN(C)C=C(C(=O)OC)C1c1ccc(Cl)cc1Cl | -0.162% (inactive) |
| CCN(CC)c1ccc(C(=O)N/N=C/c2ccc(N3CCOCC3)cc2)cc1 | 25% (inactive) |
| COc1ccc(NC(=S)NCCN2CCC(C)CC2)cc1 | 1.02% (inactive) |
| O=C(NNc1nc(N2CCCC2)nc(N2CCCC2)n1)c1ccccc1 | -25.2% (inactive) |
| CCOc1cc(CN2CCN(C(=O)CC(C)C)CC2)ccc1OC | 1.83% (inactive) |
| O=C1CC(c2ccccc2)C(=O)N2C(=O)CC(c3ccccc3)C(=O)N12 (stereo not given) | -16.5% (inactive) |
| O=[N+]([O-])c1cc2ccccc2nc1-c1ccccc1 | -10.5% (inactive) |
| COc1cccc(C(=O)NNC(=O)c2cccc(F)c2)c1 | -14.2% (inactive) |
| Cc1cn(C2CC(O)C(CO)O2)c(=O)n(CCCc2ccccc2)c1=O (stereo not given) | 2.76% (inactive) |
| O=C(O)C(c1cccs1)C1(O)CCCCC1 (stereo not given) | -15.2% (inactive) |
| CCOc1ccc(NC(=O)CN(C)C(=O)Cc2sc(C)nc2-c2ccc(F)cc2)cc1OCC | 73.5% (active) |
| O=C(N/N=C/c1cc(Cl)cc([N+](=O)[O-])c1O)C(O)(c1ccccc1)c1ccccc1 | 77.8% (active) |
| COc1cccc(N(CC(=O)NC2CCCC2)C(=O)CCCC(=O)Nc2ccccn2)c1 | 21.1% (inactive) |
| CNN/C(N=Cc1ccc([N+](=O)[O-])s1)=N\S(=O)(=O)c1cc(C)c(Cl)cc1SCc1ccccc1 | -9.94% (inactive) |
| O=C(c1ccc2c(c1)C(=O)N(Cc1ccncc1)C2=O)N1CCN(S(=O)(=O)c2ccc(OC(F)(F)F)cc2)CC1 | -23.1% (inactive) |
| COc1cccc(/C=C2/SC(=S)N(CC(=O)NC3C=CS(=O)(=O)C3)C2=O)c1 (stereo not given) | 6.75% (inactive) |
| O=S(=O)(Cc1ccc(Cl)cc1Cl)c1ccc(Cl)cc1 | 15.8% (inactive) |
| CCC(=O)c1ccc(OC(=O)/C=C/c2cc(OC)c(OC)c(OC)c2)cc1 | 48.6% (inactive) |
| CC1CCCN(C(=O)Cn2c(=O)oc3cc(S(=O)(=O)N4CCCCC4C)ccc32)C1 (stereo not given) | -29.3% (inactive) |
| O=C(NCCCO)c1cc2c([nH]c3ccccc32)c(-c2ccc(F)cc2)n1 | 73.4% (active) |
| COc1ccccc1NC(=O)N(O)C1(C#N)CCCCC1 | 2.4% (inactive) |
| CC(=O)Nc1ccc(NC(=O)COc2ccccc2C(=O)Nc2cccc(Cl)c2Cl)cc1 | 63.3% (inactive) |
